# From PubChem BioAssay (NCATS)
# Inconclusive results are not listed. Values without a mark were called inactive. The list shows a part of the results. A call without a number means that no potency is given here. Active and inactive are the calls of the source. Unless noted, calls follow the shape of the dose curve; as a rule, active = well fitted curve in the direction sought with a large enough effect; inconclusive = small, poorly fitted or top-dose-only effect, or another doubt; inactive = no such curve, though single readings can be large; an effect the other way counts as inactive or inconclusive.
# Legend:
# [1] = molecular target: Bifunctional 3'-5' exonuclease/ATP-dependent helicase WRN (Homo sapiens) (UniProt Q14191); assay: qHTS for Inhibitors of WRN Helicase: Confirmatory Assay for Cherry-picked Compounds. (AID 720497); settings: WRN helicase DNA unwinding, fluorescence kinetic; also: potency is read from the fitted curve at half-maximal effect; nearly all actives have a fitted effect of over 65% in size
# Bifunctional 3'-5' exonuclease/ATP-dependent helicase WRN (Homo sapiens), sequence (Q14191 whole entry, looked up): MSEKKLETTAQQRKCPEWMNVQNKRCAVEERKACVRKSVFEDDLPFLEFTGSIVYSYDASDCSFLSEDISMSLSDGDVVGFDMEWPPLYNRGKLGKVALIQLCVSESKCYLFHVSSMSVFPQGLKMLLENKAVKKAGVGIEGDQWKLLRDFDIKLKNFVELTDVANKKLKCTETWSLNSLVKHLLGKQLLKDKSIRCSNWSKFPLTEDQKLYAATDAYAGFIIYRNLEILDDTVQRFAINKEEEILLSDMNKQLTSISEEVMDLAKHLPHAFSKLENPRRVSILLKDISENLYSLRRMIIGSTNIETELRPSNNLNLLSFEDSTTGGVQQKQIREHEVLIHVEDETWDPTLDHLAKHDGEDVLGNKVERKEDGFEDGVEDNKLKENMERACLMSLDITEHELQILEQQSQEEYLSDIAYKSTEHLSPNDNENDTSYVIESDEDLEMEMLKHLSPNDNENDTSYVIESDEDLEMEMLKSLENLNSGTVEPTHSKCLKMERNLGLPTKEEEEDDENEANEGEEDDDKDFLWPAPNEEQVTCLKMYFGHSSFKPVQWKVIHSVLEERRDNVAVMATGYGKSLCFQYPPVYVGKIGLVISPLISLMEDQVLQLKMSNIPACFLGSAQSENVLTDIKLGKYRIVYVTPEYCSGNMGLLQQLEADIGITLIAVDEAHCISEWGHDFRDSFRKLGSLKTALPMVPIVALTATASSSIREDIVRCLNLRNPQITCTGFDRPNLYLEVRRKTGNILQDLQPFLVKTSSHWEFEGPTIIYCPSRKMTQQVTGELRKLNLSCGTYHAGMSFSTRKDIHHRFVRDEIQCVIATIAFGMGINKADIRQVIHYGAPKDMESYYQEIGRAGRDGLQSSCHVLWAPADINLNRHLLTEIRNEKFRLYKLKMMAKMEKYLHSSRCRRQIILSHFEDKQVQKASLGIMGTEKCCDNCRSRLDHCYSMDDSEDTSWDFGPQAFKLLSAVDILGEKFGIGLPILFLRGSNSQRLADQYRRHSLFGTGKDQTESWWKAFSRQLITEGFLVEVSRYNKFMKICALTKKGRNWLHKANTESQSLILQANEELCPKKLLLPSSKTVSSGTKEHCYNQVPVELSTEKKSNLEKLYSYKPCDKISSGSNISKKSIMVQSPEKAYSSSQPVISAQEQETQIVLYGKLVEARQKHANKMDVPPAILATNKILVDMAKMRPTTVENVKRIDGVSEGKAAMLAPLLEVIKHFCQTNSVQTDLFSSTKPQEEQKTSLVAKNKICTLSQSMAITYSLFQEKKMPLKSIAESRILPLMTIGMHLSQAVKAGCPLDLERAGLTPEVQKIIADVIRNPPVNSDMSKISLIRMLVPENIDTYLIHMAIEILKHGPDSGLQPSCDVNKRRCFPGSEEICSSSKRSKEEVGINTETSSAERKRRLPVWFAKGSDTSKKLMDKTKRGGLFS
# How it was run: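 Kinetic fluorescence helicase read-out (525 nm excitation, 598 nm emission) on a forked duplex substrate at 100 nM with 2 mM ATP. Enzyme: 20 nM WRN, exposed to compound for 15 min at room temperature. Responses normalized to buffer-only and positive-control wells.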
# [2] = qHTS for Inhibitors of WRN Helicase: Thiazole Orange DNA Binding Counterscreen (AID 720499); settings: thiazole orange DNA binding displacement, fluorescence; series mostly up to 57.1 µM;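 also: drop in dye fluorescence marks compound binding to DNA; nearly all actives have a fitted effect of over 60% in size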
# How it was run: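 Mixture of 100 nM thiazole orange and 50 nM unlabeled DNA exposed to compound 15 min at room temperature. Dye displacement monitored by 480/530 nm fluorescence, identifying nonspecific DNA binders.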
# [3] = molecular target: RecQ-like DNA helicase BLM (Homo sapiens) (UniProt P54132); assay: qHTS for Inhibitors of WRN Helicase: BLM Helicase Counterscreen for WRN Inhibitors (AID 720503); settings: Recombinant BLM helicase DNA unwinding, red fluorescence; also: potency is read from the fitted curve at half-maximal effect; nearly all actives have a fitted effect of over 60% in size
# RecQ-like DNA helicase BLM (Homo sapiens), sequence (P54132 whole entry, looked up): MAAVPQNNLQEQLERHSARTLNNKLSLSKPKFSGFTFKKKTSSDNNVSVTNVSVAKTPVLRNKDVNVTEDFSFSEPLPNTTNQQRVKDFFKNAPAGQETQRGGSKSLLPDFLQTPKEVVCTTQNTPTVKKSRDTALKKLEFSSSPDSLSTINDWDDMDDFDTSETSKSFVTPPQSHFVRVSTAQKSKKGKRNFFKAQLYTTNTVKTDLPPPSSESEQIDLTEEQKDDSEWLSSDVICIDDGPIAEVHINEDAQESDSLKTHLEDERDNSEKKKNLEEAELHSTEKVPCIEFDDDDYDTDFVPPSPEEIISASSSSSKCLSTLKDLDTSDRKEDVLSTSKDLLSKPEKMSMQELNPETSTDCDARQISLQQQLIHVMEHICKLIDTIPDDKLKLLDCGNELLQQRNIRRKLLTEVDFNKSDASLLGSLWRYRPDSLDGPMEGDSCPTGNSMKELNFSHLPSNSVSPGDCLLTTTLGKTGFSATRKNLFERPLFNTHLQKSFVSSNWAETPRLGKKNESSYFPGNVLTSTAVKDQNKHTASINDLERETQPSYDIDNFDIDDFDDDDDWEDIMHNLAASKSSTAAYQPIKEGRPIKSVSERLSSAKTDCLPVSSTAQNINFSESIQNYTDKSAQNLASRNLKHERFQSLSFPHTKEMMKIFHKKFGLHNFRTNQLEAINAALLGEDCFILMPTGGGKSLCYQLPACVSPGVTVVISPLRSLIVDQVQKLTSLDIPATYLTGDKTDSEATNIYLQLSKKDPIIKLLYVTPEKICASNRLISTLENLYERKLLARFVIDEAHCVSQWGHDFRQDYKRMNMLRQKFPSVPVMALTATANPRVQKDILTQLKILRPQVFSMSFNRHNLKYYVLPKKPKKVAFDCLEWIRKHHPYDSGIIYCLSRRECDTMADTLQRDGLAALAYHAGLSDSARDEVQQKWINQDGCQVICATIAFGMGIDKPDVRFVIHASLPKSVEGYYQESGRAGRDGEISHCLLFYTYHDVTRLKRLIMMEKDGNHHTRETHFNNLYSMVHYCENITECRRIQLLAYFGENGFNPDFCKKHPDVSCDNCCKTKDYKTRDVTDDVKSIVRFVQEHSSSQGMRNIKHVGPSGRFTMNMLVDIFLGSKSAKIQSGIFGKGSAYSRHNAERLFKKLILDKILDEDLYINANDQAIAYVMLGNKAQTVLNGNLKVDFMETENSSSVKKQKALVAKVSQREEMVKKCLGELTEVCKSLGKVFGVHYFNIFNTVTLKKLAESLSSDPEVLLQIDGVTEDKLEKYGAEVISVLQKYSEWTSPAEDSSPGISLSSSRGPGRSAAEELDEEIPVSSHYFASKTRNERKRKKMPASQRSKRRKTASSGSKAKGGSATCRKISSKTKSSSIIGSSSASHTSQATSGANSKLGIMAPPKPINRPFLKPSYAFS
# Description: Inhibition of DNA repair is proposed as a strategy for combating cancer. Synthetic lethality is an approach that exploits preexisting DNA repair deficiencies in certain tumors to develop inhibitors of DNA repair pathways that compensate for the tumor-associated DNA repair deficiency. […] A 1536-well format, fluorescence based, high-throughput screen (AID 651768) has been developed in collaboration with the Brosh Laboratory at the National Institute of Aging (NIA) to screen for inhibitors of the WRN. […]
# Three uL of reaction buffer (25 mM Tris-HCl pH 8.0, 50 mM NaCl, 2 mM MgCl2, 1 mM DTT, 0.01% Tween-20, and 1 nM BLM) was dispensed into a 1536-well Greiner black assay plate via solenoid-valve based nanoliter dispensers. […] The plates were transferred into a ViewLux CCD imager where the reaction was measured in a discontinuous kinetic mode (two reads spaced 15 minutes apart, with intermediate room temperature incubation of the covered assay plate) using the standard red-fluorescence optics (excitation filter 525 nm, emission filter 598 nm). […]
# [4] = qHTS Assay for Identification of Small Molecule Agonists for Hypoxia Response Element Signaling Pathway (AID 914; active = well fitted activation curve with a large enough effect in the signal ratio, with a control signal flat, not every such curve was filed as active; the % refers to the signal ratio); settings: ME-180 HRE-bla reporter, beta-lactamase ratio, CoCl2, 17 h; activation: hits give high values
# How it was run: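 Reporter activity (beta-lactamase, CCF4 460nm/530nm ratio) in HRE-bla ME-180 cells is recorded after 17 h compound exposure with EC50 CoCl2 at 37 degrees Celsius. AC50 values come from titration data.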
# [5] = qHTS Assay for Identification of Small Molecule Antagonists for NFkB Signaling Pathway (AID 895; active = well fitted inhibition curve with a large enough effect in the signal ratio, with a control signal flat, not every such curve was filed as active; the % refers to the signal ratio); settings: NFkB beta-lactamase reporter cells, FRET ratio 460/530, stimulated with 10 pM TNF alpha; series mostly up to 38.3 µM
# How it was run: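 ME-180 NFkB-bla cells (beta-lactamase under NFkB response element), plated overnight, treated with compound then 10 pM TNF alpha (about EC50) for 5 hrs at 37 C. LiveBLAzer FRET read at 460/530 nm emission, 405 nm excitation.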
# [6] = molecular target: Tumor susceptibility gene 101 protein (Homo sapiens) (UniProt Q99816); assay: qHTS Assay for Iinhibitors of HIV-1 Budding by Blocking the Interaction of PTAP/TSG101: Hit Validation (AID 651600); settings: PTAP peptide/TSG101 UEV interaction, biochemical assay; series mostly up to 57.5 µM; also: nearly all actives have a fitted effect of over 70% in size
# Tumor susceptibility gene 101 protein (Homo sapiens), sequence (Q99816 whole entry, looked up): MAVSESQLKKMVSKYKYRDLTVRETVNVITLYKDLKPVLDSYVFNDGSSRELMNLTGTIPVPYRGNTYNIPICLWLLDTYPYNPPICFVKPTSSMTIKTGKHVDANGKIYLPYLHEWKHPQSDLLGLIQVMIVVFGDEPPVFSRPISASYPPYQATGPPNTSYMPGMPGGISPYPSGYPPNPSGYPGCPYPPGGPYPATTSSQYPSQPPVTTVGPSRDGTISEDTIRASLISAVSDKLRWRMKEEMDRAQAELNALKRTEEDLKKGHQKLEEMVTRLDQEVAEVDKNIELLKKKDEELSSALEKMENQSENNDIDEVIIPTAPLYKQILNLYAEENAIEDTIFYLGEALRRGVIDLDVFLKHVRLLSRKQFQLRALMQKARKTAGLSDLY
# Description: Stages of the HIV-1 replication cycle, specifically virus assembly and release, provide underexploited targets for the development of novel antiviral inhibitors. The late stages of HIV-1 replication are mediated by the Gag precursor protein, Pr55Gag. Expression of Pr55Gag is both necessary and sufficient for the production of virus-like particles from Gag-expressing cells. The Gag protein hijacks key host proteins involved in endocytic machinery of the host cell to promote endosomal processing and viral budding. The budding process requires a direct interaction between a […] (PTAP) motif in the p6 domain of Gag and the cellular endosomal sorting protein known as Tsg101. In this way, the Gag PTAP motif promotes the host cells to recruit viral particles to the plasma membrane where the new viral particles are released, effectively turning the host cells into viral factories. A fluorescence anisotropy assay has been developed to quantitatively measure the PTAP-Tsg101 interaction which can be used to screen for inhibitors of this interaction. […]
# Two uL of the Tsg101 binding domain in buffer (10 mM HEPES pH 7.5; 0.15 M NaCl, 0.01% Tween 20; 3 mM EDTA;0.1 mM TCEP) was dispensed into Greiner black MB 1536-well plates (final concentration 10 uM). […] Fluorescent polarization was determined using FITC excitation and polarized emission filters on a Perkin Elmer Viewlux. […]
structure (smiles),measurement,setting,value
N#Cc1ccccc1CN1C(=O)S/C(=C/c2cccn2-c2cccc(C(=O)O)c2)C1=O,Potency,[1],21.5 µM (active)
same,outcome,[2],inactive
same,Potency,[3],17.1 µM (active)
NS(=O)(=O)c1cc2c(cc1Cl)N[C@H](Cc1ccccc1)NS2(=O)=O,activation,[4],4.65%
Cc1cn([C@H]2C[C@H](N=[N+]=[N-])[C@H](CO)O2)c(=O)[nH]c1=O,Potency,[5],inactive
Oc1ccc2ccccc2c1N=Nc1nccs1,outcome,[6],inactive
